This note sets out measurements from PubChem BioAssay AID1745848 (National Center for Advancing Translational Sciences (NCATS), 2022).

The whole screen tested about 2,100 compounds, of which about 940 (45%) were called active. Inconclusive results (about 48%) are left out. The call rests on the fitted dose curve; in most records, active means well fitted inhibition curve with a large enough effect; inconclusive means small, poorly fitted or top-dose-only effect; inactive means no such curve, though single readings can be large or run the other way. So high a share suggests a set chosen from earlier hits. The list shows a part of the results.
Potency means the concentration at half of the fitted maximal effect.

The test in a line: Confirmatory qHTS for Inhibitors of ATXN expression. Further: nearly all actives have a fitted effect of over 65% in size. To be noted: ATXN2-luciferase reporter cells, luminescence, 24 h; series mostly up to 11.5 µM. A digest of the protocol: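 Cells carrying ATXN2-luciferase reporter exposed 24 h at 37 C to compound. Viability then read by CellTiter-Fluor (25 uM GF-AFC, 30 min), followed by SteadyGlo luminescence; medium-only wells set 100% inhibition.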
(In general: In qHTS, concentration-response curves come from the screen itself.)
For the compound `CNc1ccccc1C(=O)OC(C)C(=O)Nc1ccc(Cl)cn1` (stereo not drawn), the Potency is 2 µM (active). In the case of `O=c1c(Cc2ccccc2)c(O)nc2n1CCS2` it was “inactive”; in that of `CCc1cc(-c2nnn(CCC3COCCO3)c2CC)ccc1-c1cn(CCc2c[nH]c3ccccc23)nn1` (stereo not drawn), 8.91 µM (active). Consider `Cc1ccc(/C=C2\SC(=S)N(CCCC(=O)Nc3nccs3)C2=O)cc1`, for which the Potency was 7.08 µM (active). On to `O=C(NCc1ccccc1C(F)(F)F)c1cccc2c1C(=O)c1ccc(N3CCC(N4CCCCC4)CC3)cc1S2(=O)=O`, for which the Potency was 3.16 µM (active). In the case of `CCC(=O)NC(=S)NNC(=O)c1ccc(OC)cc1` it was 15.8 µM (active); in that of `COc1ccc2[nH]c3c(N4CCC(O)(c5cccc(C(F)(F)F)c5)CC4)ncnc3c2c1`, 2.82 µM (active). In the case of `C[C@@H]1ON(C)[C@H]2C[C@H]3c4[nH]c5ccc(-c6ccc7c(c6)OCO7)cc5c4CCN3C(=O)[C@@H]12` it was 15.8 µM (active).

For the compound `CCOc1ccc2[nH]c3c(NCCc4ccc(OC)c(OC)c4)ncnc3c2c1`, the Potency was 15.8 µM (active). In the case of `O=C(N/N=C/c1cc([N+](=O)[O-])ccc1O)c1cccc2cc[nH]c12` it was 3.16 µM (active). In the case of `O=S(=O)([N-]c1nc2ccccc2nc1-[n+]1ccc(Cc2ccccc2)cc1)c1ccc(Br)s1` it was 8.91 µM (active). In the case of `O=S(=O)(c1ccc2nc(COc3ccc(Cl)cc3Cl)[nH]c2c1)N1CCOCC1` it was “inactive”; in that of `CCn1cc(C(=O)NCc2cccc(F)c2)c(=O)c2cc(F)c(N3CCN(C(=O)c4ccco4)CC3)cc21`, 15.8 µM (active).

With `Cn1nccc1C(=O)N1CCCC(C(=O)c2cccc3ccccc23)C1` (stereo not drawn), the Potency entry was “inactive”. As for `CCC(C)(C)c1ccc(OCCCC[n+]2ccccc2)c(C(C)(C)CC)c1`, the Potency is 3.16 µM (active).

Turning to `Oc1c(Cl)cc(Cl)cc1/C=N/Nc1ncc(Br)cn1`, the Potency is 2.51 µM (active). Consider `CC(=O)NC(c1ccco1)c1cc(Cl)c2cccnc2c1O` (stereo not drawn), for which the Potency is 3.16 µM (active). Turning to `COc1ccc(Cn2c(O)c(/C=N/NC(=O)c3cccnc3)c3ccccc3c2=O)cc1`, the Potency was 14.1 µM (active). In the case of `Cc1c(N/N=C(\C#N)C(=O)c2ccc(Cl)cc2)c(=O)n(-c2ccccc2)n1C` it was 1.12 µM (active); in that of `O=C(/C=C/c1ccccc1)c1cc(Br)ccc(=O)c1O`, 28.2 µM (active); in that of `O=C(CN1c2cccc3cccc(c23)S1(=O)=O)NCc1ccc(Cl)cc1`, “inactive”. Under `CN(C)S(=O)(=O)c1cccc(N2C(=O)CC3(CCCCC3)CC2=O)c1` stands “inactive”.

As for `CC(C)(CO)NCc1c(OCc2ccc(Cl)cc2)ccc2ccccc12`, the Potency was 14.1 µM (active). Regarding `Cc1nnc(-c2ccccc2)c(=O)n1/N=C/c1c(O)ccc2ccccc12`, the Potency is 10 µM (active). In the case of `Cc1cc(SCC(=O)N/N=C/c2ccc(O)cc2O)c(C)cc1Br` it was 5.62 µM (active); in that of `Cc1cc(C)c2c(N)c3cccc(C)c3nc2n1`, 10 µM (active); in that of `Clc1ccc2c(NCc3ccccc3)ccnc2c1`, 15.8 µM (active). Take `CC(OC(=O)c1cc(Br)ccc1O)C(=O)Nc1ccc(S(=O)(=O)N2CCCC2)cc1` (stereo not drawn): the Potency was 28.2 µM (active). For the compound `Cc1ccc(S(=O)(=O)c2c(N)n(CC3CCOC3)c3nc4ccccc4nc23)cc1` (stereo not drawn), the Potency entry is “inactive”. In the case of `Cc1ccc2nc(NC(=O)CSCC(=O)OCC(=O)c3ccc(Br)cc3)sc2c1` it was 3.55 µM (active); in that of `COc1ccccc1C(=O)NNC1=C(C(=O)C(F)(F)F)CCC1`, 1.58 µM (active). Turning to `COc1ccc([C@@]2(C(C)C)ON(c3ccccc3C(F)(F)F)C2=O)cc1`, the Potency result is “inactive”. In the case of `O=C(c1cc(COc2cccc(C(F)(F)F)c2)on1)N1CCC(c2ccncc2)CC1` it was “inactive”; in that of `COc1cccc(/C=N/NC(=O)CNC(=O)C2COc3ccccc3O2)c1O` (stereo not drawn), 8.91 µM (active); in that of `CCn1c(COc2ccccc2C)nnc1SCC(=O)N1CCN(c2ccccc2)CC1`, 14.1 µM (active).

On to `CCCCC(=O)NC(c1ccc(Cl)cc1)c1ccc2cccnc2c1O` (stereo not drawn), for which the Potency is 1.41 µM (active). In the case of `Cc1cc(Cl)c(C(=O)Nc2cccc(C(F)(F)F)c2)c(C)n1` it was 11.2 µM (active); in that of `Cc1cc(C(=O)CN2C(=O)c3ccccc3S2(=O)=O)c(C)n1CC1CCCO1` (stereo not drawn), 0.355 µM (active); in that of `O=C(CSc1ccc2ccccc2n1)N/N=C/c1ccccc1O`, 14.1 µM (active). In the case of `CCCOc1ccc(C(=O)NC(=S)NNC(=O)c2c(-c3ccccc3)noc2C)cc1` it was “inactive”; in that of `Cc1ccc(S(=O)(=O)NCC(=O)N/N=C/c2ccccc2O)cc1`, 3.16 µM (active); in that of `Cc1cccc(Nc2nc(N)nc(CCl)n2)c1C`, “inactive”.

For `COc1cc(OC)cc(-c2cc3nc(C)c(CCC(=O)NCc4ccccc4)c(C)n3n2)c1`, the Potency is 4.47 µM (active). Turning to `Cc1ccc(CN2CC(C(=O)Nc3ncc(C)s3)CC2=O)cc1` (stereo not drawn), the Potency was 1.78 µM (active). With `CCN1CC2=C(OC(N)=C(C#N)C2c2cccs2)/C(=C\c2cccs2)C1` (stereo not drawn), the Potency entry was “inactive”. In the case of `CC1=C(CC[C@@H](C)CO)OC2CC3C4CCC5CC(O)CCC5(C)C4CC(=O)C3(C)C12` (stereo partly drawn) it was 3.16 µM (active); in that of `O=C(CSc1nnnn1-c1ccccc1)Nc1nsc(-c2ccccc2)n1`, “inactive”; in that of `CCCC(NCC(O)COc1ccc(-c2ccccc2)cc1)c1ccccc1` (stereo not drawn), 25.1 µM (active). Turning to `Cn1c(SCC(=O)N/N=C/c2ccc([N+](=O)[O-])s2)nnc1-c1ccccc1`, the Potency is 17.8 µM (active).

As to `Cn1c(CO)cnc1S(=O)(=O)Cc1ccc([N+](=O)[O-])cc1`, the Potency entry is “inactive”. Under `O=C1C=C(Nc2ccccc2O)c2ccccc2C1=O` stands 12.6 µM (active); under `CC(C)(C)c1nnc(N/N=C/c2ccccc2O)n(N)c1=O`, 0.891 µM (active); under `Cc1c(C(=O)N2CCN(c3ccc(F)cc3)CC2)sc2ncnc(N3CCN(c4ccccn4)CC3)c12`, 2.82 µM (active). As for `COc1cccc(/C=N/Nc2ncnc3c2ncn3Cc2ccccc2)c1O`, the Potency was 0.708 µM (active).

As for `CN1CCN(c2cc(-c3cc(O)c4ncccc4c3)ccn2)CC1`, the Potency is 12.6 µM (active). In the case of `O=C(NCC1CCCO1)c1cccc(Oc2ccc([N+](=O)[O-])cc2Cl)c1` (stereo not drawn) it was “inactive”; in that of `CCOc1cc(/C=N/Nc2cc(C)nc(-n3nc(C)cc3C)n2)ccc1O`, 0.708 µM (active); in that of `COc1cc(OC)c(OC)cc1/C=C1\CC(C)C/C(=C\c2cc(OC)c(OC)cc2OC)C1=O` (stereo not drawn), 14.1 µM (active).

Regarding `CC(SC(C)C(=O)NN=Cc1cccc(Cl)c1)C(=O)NN=Cc1cccc(Cl)c1` (stereo not drawn), the Potency entry was “inactive”. In the case of `FC(F)(F)c1nc(-c2cccs2)ncc1-c1nnnn1-c1ccc(Cl)cc1`, the Potency was 20 µM (active). On to `Cc1ccc(-c2cc(-c3ccccc3)nc(NN)n2)cc1`, for which the Potency is 35.5 µM (active). Consider `Cc1ccc2ccc3cccnc3c2n1`, for which the Potency was 4.47 µM (active). In the case of `CCN(CC)S(=O)(=O)c1ccc(N/N=C/c2cc(OC)ccc2O)nc1` it was 0.794 µM (active); in that of `CCOCCn1ccc2c(OCC(=O)Nc3ccc(OC)c(OC)c3)cccc2c1=O`, “inactive”. In the case of `O=C(C1CCCCC1)N1CCN(c2ccnc3cc(Cl)ccc23)CC1` it was 3.98 µM (active). Under `COc1cc(OC)c2cc(C(=O)N/N=C/c3cccc(OC)c3O)[nH]c2c1` stands 3.55 µM (active). `CCCn1ncc(CN2CCC(C(=O)Nc3cccc(-c4cccc(F)c4)c3)CC2)c1C`: the Potency was 28.2 µM (active).

For `CCc1ccc(NC(=O)COc2ccc(/C=C(/C#N)c3nc4ccccc4[nH]3)cc2OC)cc1`, the Potency is 3.55 µM (active). Under `Cc1cc(Cl)ccc1-c1cc2nc(NCCCN(C)C)n(C)c(=O)c2s1` stands “inactive”; under `COc1cccc(/C=N/NC(=O)c2ccc(-c3ccccc3)cc2)c1O`, 2 µM (active). Under `CN(C)CCNc1ccc2ncn3c4ccc(O)cc4c(=O)c1c23` stands 1 µM (active); under `CCOc1ccc(CN(C)c2nc(-c3cccnc3)nc3ccccc23)cc1OC`, 25.1 µM (active).

Regarding `COc1cc(/C=C/c2ccc3cccc(O)c3n2)cc(OC)c1OC`, the Potency entry is “inactive”.

For the compound `COc1cccc2c1C1COC3C4CC(C(=O)O)C(C(C2)N13)N4C` (stereo not drawn), the Potency was 10 µM (active). In the case of `Cc1ccc2nc(SCc3ccc([N+](=O)[O-])cc3)[nH]c2c1` it was “inactive”. On to `CCN1CCN(C(=S)c2ccc(-c3ccccc3)cc2)CC1`, for which the Potency was 1.58 µM (active). Take `O=C(Oc1c(CN2CCOCC2)cc(Cl)c2cccnc12)c1cccs1`: the Potency was 11.2 µM (active).

As to `OC[C@@H]1[C@@H](c2ccc(F)cc2)C(c2ccccc2)=NN1c1ccccc1`, the Potency result was “inactive”.

Consider `O=C(Nc1ccc(Cl)cc1)Nc1nc(-c2sccc2Br)cs1`, for which the Potency is 6.31 µM (active).

For the compound `Cc1cccc2c1-c1sc(C(=O)Nc3ccccc3N3CCN(C)CC3)cc1CO2`, the Potency was 25.1 µM (active).

For `Cc1ccc(/C=N/NC(=O)C2=NNC(c3ccccc3)(c3ccccc3)C2)c(O)c1`, the Potency was 2.82 µM (active).

`CC(C)[C@H](CO)Nc1nc(NCc2ccc(S(N)(=O)=O)cc2)c2ncn(C(C)C)c2n1`: the Potency was 2 µM (active). In the case of `COC1C=CC=C(C)C(=O)NC2=CC(=O)C(N)=C(CC(C)CC(OC)C(O)C(C)C=C(C)C1OC(N)=O)C2=O` (stereo not drawn) it was 0.282 µM (active). Turning to `CC(CCc1ccccc1)NC(=O)c1ccc(C(=O)NC(C)CCc2ccccc2)cc1` (stereo not drawn), the Potency was 1.58 µM (active). Under `O=C(N/N=C/c1ccc(O)cc1O)/C(=C/c1ccccc1)CCO` stands 0.794 µM (active); under `O=C(N/N=C(\c1ccccc1)c1ccccn1)c1ccccc1Cl`, 3.55 µM (active). In the case of `NC(Cc1ccccc1)c1csc(Nc2ccc(C(F)(F)F)cn2)n1` (stereo not drawn) it was 31.6 µM (active); in that of `COc1cccc(/C=N/Nc2ncc(C(F)(F)F)cc2Cl)c1O`, 1.58 µM (active).

In the case of `CC(C)c1ccc2c(c1)C(N1CCNCC1)Cc1ccc(F)cc1S2` (stereo not drawn), the Potency was 28.2 µM (active). In the case of `Cc1cc(C)cc(NC(=O)CSc2nc3[nH]ncc3c(=O)[nH]2)c1` it was 2.51 µM (active); in that of `CCCOc1ccc(C(=O)C(CN2CCOCC2)c2ccccc2)cc1` (stereo not drawn), 25.1 µM (active); in that of `Cc1cc(OCC(=O)NC(C)c2ccccc2)ccc1[N+](=O)[O-]` (stereo not drawn), “inactive”. In the case of `O=C(NC(Nc1ncc(S(=O)(=O)c2ccc([N+](=O)[O-])cc2)s1)(C(F)(F)F)C(F)(F)F)c1ccc(Cl)cc1` it was 3.55 µM (active).
